The term inhibition denotes the change of the read-out against control, counted positive when it falls.

The target in one assay is Tyrosine-protein kinase Lck (Homo sapiens) (UniProt P06239). Conditions: at 1 µM.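 Also: reported Lck percent inhibition is a mean value.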
Tyrosine-protein kinase Lck (Homo sapiens), sequence (P06239 2-509 limits assumed): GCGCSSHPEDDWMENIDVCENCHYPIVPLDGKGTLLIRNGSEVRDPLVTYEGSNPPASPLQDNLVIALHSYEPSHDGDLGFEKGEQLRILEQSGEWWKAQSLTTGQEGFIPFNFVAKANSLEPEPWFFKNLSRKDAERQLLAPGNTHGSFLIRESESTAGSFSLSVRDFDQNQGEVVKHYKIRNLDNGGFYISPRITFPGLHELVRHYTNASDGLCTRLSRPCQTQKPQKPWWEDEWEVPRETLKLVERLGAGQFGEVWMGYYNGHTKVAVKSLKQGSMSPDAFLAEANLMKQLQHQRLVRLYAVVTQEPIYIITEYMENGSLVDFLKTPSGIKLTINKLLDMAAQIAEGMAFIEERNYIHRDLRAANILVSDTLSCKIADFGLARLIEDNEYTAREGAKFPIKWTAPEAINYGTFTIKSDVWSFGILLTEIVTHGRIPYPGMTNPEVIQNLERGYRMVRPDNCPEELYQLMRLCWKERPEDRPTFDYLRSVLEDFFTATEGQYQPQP
For `CCn1cc(-c2ccnc3[nH]ccc23)c(-c2cccc(NC(=O)Nc3ccc(OCc4ccccc4)cc3)c2)n1`, the inhibition came out at 21.8%.
Still for that read-out and setting: for `Cc1cccc(Nc2ncc(-c3ccccc3)o2)c1` the value was 5.7%.
Still for that read-out and setting: for `Nc1nc(-c2ccc(F)cc2)c(-c2ccc3ncccc3n2)s1` the value was 16.7%.
Regarding `FC(F)(F)c1cccc(-c2nn3ncccc3c2-c2ccnc(Nc3ccc4c(c3)OCCO4)n2)c1`, the inhibition turned out to be 45.8%.
Same read-out and setting: the figure for `CNC(=O)c1cncc(/C=C/c2ccccc2Cl)c1` is 5.49%; for `O=C(O[C@H]1CN[C@H](C#Cc2cc3ncnc(Nc4ccc(Cc5ccccc5)cc4)c3s2)C1)N1CCOCC1` it is 8.13%.
On to `COc1ccc(-c2nn3ncccc3c2-c2ccnc(Nc3ccc4c(c3)OCCO4)n2)cc1`, for which the inhibition came out at 66.8%.
With `CCNC(=O)O[C@H]1CN[C@H](C#Cc2cc3ncnc(Nc4ccc(OCc5cccc(F)c5)c(Cl)c4)c3s2)C1`, the inhibition is 3.76%.
For `COc1ccc(-c2oc3ncnc(N)c3c2-c2ccc(NC(=O)Nc3cc(C(F)(F)F)ccc3F)cc2)cc1`, the inhibition worked out at 83.9%.
Same read-out and setting: the figure for `CCn1c(-c2nonc2N)nc2cnc(Oc3cccc(NC(=O)c4ccc(N(C)C)cc4)c3)cc21` is 1.33%.
Still for that read-out and setting: for `CCn1c(-c2nonc2N)nc2c(C#CC(C)(C)O)nc(OC[C@H](N)c3ccccc3)cc21` the value was 3.65%; for `Fc1ccc(-c2nn3ncccc3c2-c2ccnc(Nc3ccc4c(c3)OCCO4)n2)cc1`, 85.1%; for `COc1cccc(-c2c[nH]c3c(N/N=C/c4ccncc4)ncnc23)c1`, 82%.
Consider `O=C(Nc1n[nH]c2cc(-c3ccc(F)cc3)ccc12)C1CC1`, for which the inhibition is 7.59%.
On to `Clc1ccc(-c2nn3ncccc3c2-c2ccnc(Nc3ccccc3)n2)cc1`, for which the inhibition came to 60%.
Same read-out and setting: the figure for `c1ccc(COc2ccc(Nc3ncnc4ccc(-c5ccco5)cc34)cc2)cc1` is 4.49%; for `N#Cc1c(NC(=O)c2ccc(F)cc2)sc2c1CCCC2` it is 0.45%; for `COc1cc(/C=N/Nc2ncnc3[nH]ncc23)ccc1O` it is 54.7%.
The same measure, in the same setting: the figure for `Nc1nc(-c2cccc(Cl)c2)c(-c2ccc3ncccc3n2)s1` is 8.23%; for `COc1cc2ncn(-c3cc(OCc4ccccc4C(F)(F)F)c(C(=O)N(C)C)s3)c2cc1OC` it is 11.2%; for `COC(=O)Nc1nc2ccc(S(=O)(=O)c3ccc(NC(=O)Nc4cc(C(F)(F)F)ccc4F)cc3)cc2[nH]1` it is 3.94%.
Regarding `COc1ccc(-c2cc3c(N)ncnc3o2)cc1`, the inhibition came to 5.93%.
On the same count and under the same terms, the figure for `COc1cc(N2CCN(C(C)C)CC2)ccc1Nc1nc(Nc2ccc(F)cc2C(N)=O)c2cc[nH]c2n1` is 4.79%; for `CC1=C(C(=O)Nc2cc(Cl)c3[nH]ncc3c2)C(c2ccc(C(F)(F)F)cc2)CC(=O)N1` (stereo unspecified) it is 27.1%.
Same read-out and setting: the figure for `CC(=O)NCc1cccc(C#Cc2cncnc2Nc2ccc(OCc3cccc(F)c3)c(Cl)c2)c1` is 1.6%; for `CCn1c(-c2nonc2N)nc2c(C#CC(C)(C)O)ncc(OC3CCNCC3)c21` it is 4.05%.
Regarding `NS(=O)(=O)c1ccc(Nc2ncc(-c3ccccc3)o2)cc1`, the inhibition was 6.21%.
Still for that read-out and setting: the figure for `CCCN(CCS(C)(=O)=O)Cc1ccc(-c2ccc3ncnc(Nc4ccc(OCc5cccc(F)c5)c(Cl)c4)c3c2)o1` is 5.97%; for `CN1CCC(n2cnc(-c3ccc(F)cc3)c2-c2ccnc(Nc3ccccc3)n2)CC1` it is 20.5%; for `COc1ccc(CNC(=O)c2ccc(-c3cc(-c4nnc(C)o4)ccc3C)cc2)cc1` it is 3.44%.
In the case of `COc1cc(Nc2nccc(Nc3ccc4c(C)n[nH]c4c3)n2)cc(OC)c1OC`, the inhibition is 82.4%.
On to `CN1CCC(n2cnc(-c3ccc(F)cc3)c2-c2ccnc(N)n2)CC1`, for which the inhibition was determined as 13.7%.
On the same count and under the same terms, for `COc1ccc2c(-c3ccnc(Nc4cccc(OC(F)(F)F)c4)n3)cnn2n1` the value was 5.72%.

The target of another assay is Leukocyte tyrosine kinase receptor (Homo sapiens) (UniProt P29376). The note with it: at 0.1 µM.
Leukocyte tyrosine kinase receptor (Homo sapiens), sequence (P29376 whole entry): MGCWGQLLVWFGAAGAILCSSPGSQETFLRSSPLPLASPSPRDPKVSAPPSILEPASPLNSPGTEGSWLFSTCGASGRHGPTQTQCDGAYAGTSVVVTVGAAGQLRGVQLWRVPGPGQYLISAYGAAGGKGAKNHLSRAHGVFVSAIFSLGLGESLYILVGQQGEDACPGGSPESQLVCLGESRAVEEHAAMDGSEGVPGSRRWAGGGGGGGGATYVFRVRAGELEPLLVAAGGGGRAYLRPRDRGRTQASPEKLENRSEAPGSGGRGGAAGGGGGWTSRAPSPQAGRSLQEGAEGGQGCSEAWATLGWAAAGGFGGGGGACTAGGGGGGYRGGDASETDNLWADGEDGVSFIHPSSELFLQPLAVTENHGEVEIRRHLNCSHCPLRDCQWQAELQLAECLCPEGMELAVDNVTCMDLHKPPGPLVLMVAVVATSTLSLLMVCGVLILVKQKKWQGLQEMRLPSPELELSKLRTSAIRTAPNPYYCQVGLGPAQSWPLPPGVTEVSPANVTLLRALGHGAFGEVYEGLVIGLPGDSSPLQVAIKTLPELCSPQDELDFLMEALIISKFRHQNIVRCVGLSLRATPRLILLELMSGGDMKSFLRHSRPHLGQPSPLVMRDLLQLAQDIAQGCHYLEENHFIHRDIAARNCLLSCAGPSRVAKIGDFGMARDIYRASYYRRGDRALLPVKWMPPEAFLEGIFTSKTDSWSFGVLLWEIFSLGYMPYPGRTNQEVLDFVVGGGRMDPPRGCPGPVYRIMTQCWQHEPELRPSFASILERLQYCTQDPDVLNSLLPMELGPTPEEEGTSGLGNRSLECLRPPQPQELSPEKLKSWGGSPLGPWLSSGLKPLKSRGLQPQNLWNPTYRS
Consider `CCn1cc(-c2ccnc3[nH]ccc23)c(-c2cccc(NC(=O)Nc3ccc(OCc4ccccc4)cc3)c2)n1`, for which the inhibition worked out at 1.35%.
On the same count and under the same terms, the figure for `Cc1cccc(Nc2ncc(-c3ccccc3)o2)c1` is 3.02%; for `Nc1nc(-c2ccc(F)cc2)c(-c2ccc3ncccc3n2)s1` it is 3.99%; for `FC(F)(F)c1cccc(-c2nn3ncccc3c2-c2ccnc(Nc3ccc4c(c3)OCCO4)n2)c1` it is 2.06%.
Take `CNC(=O)c1cncc(/C=C/c2ccccc2Cl)c1`: the inhibition was -0.19%.
Still for that read-out and setting: for `O=C(O[C@H]1CN[C@H](C#Cc2cc3ncnc(Nc4ccc(Cc5ccccc5)cc4)c3s2)C1)N1CCOCC1` the value was 1.17%.
Still for that read-out and setting: the figure for `COc1ccc(-c2nn3ncccc3c2-c2ccnc(Nc3ccc4c(c3)OCCO4)n2)cc1` is 3.69%; for `CCNC(=O)O[C@H]1CN[C@H](C#Cc2cc3ncnc(Nc4ccc(OCc5cccc(F)c5)c(Cl)c4)c3s2)C1` it is 3.21%; for `COc1ccc(-c2oc3ncnc(N)c3c2-c2ccc(NC(=O)Nc3cc(C(F)(F)F)ccc3F)cc2)cc1` it is 4.21%.
For the compound `CCn1c(-c2nonc2N)nc2cnc(Oc3cccc(NC(=O)c4ccc(N(C)C)cc4)c3)cc21`, the inhibition worked out at 1.6%.
On the same count and under the same terms, for `CCn1c(-c2nonc2N)nc2c(C#CC(C)(C)O)nc(OC[C@H](N)c3ccccc3)cc21` the value was 5.32%; for `Fc1ccc(-c2nn3ncccc3c2-c2ccnc(Nc3ccc4c(c3)OCCO4)n2)cc1`, 3.99%.
Still for that read-out and setting: for `COc1cccc(-c2c[nH]c3c(N/N=C/c4ccncc4)ncnc23)c1` the value was 3.15%; for `O=C(Nc1n[nH]c2cc(-c3ccc(F)cc3)ccc12)C1CC1`, 2.47%.
Regarding `Clc1ccc(-c2nn3ncccc3c2-c2ccnc(Nc3ccccc3)n2)cc1`, the inhibition came to 1.38%.
Still for that read-out and setting: the figure for `c1ccc(COc2ccc(Nc3ncnc4ccc(-c5ccco5)cc34)cc2)cc1` is 0.59%; for `N#Cc1c(NC(=O)c2ccc(F)cc2)sc2c1CCCC2` it is 1.24%.
Consider `COc1cc(/C=N/Nc2ncnc3[nH]ncc23)ccc1O`, for which the inhibition came to 4.08%.
On the same count and under the same terms, the figure for `Nc1nc(-c2cccc(Cl)c2)c(-c2ccc3ncccc3n2)s1` is 6.27%; for `COc1cc2ncn(-c3cc(OCc4ccccc4C(F)(F)F)c(C(=O)N(C)C)s3)c2cc1OC` it is 1.37%; for `COC(=O)Nc1nc2ccc(S(=O)(=O)c3ccc(NC(=O)Nc4cc(C(F)(F)F)ccc4F)cc3)cc2[nH]1` it is 1.63%.
On the same count and under the same terms, the figure for `COc1ccc(-c2cc3c(N)ncnc3o2)cc1` is -0.7%.
Same read-out and setting: for `COc1cc(N2CCN(C(C)C)CC2)ccc1Nc1nc(Nc2ccc(F)cc2C(N)=O)c2cc[nH]c2n1` the value was 93.5%.
`CC1=C(C(=O)Nc2cc(Cl)c3[nH]ncc3c2)C(c2ccc(C(F)(F)F)cc2)CC(=O)N1` (stereo unspecified): the inhibition was 2.35%.
On to `CC(=O)NCc1cccc(C#Cc2cncnc2Nc2ccc(OCc3cccc(F)c3)c(Cl)c2)c1`, for which the inhibition was 1.56%.
The same measure, in the same setting: the figure for `CCn1c(-c2nonc2N)nc2c(C#CC(C)(C)O)ncc(OC3CCNCC3)c21` is 1.83%; for `NS(=O)(=O)c1ccc(Nc2ncc(-c3ccccc3)o2)cc1` it is 4.12%.
Still for that read-out and setting: for `CCCN(CCS(C)(=O)=O)Cc1ccc(-c2ccc3ncnc(Nc4ccc(OCc5cccc(F)c5)c(Cl)c4)c3c2)o1` the value was 2.12%; for `CN1CCC(n2cnc(-c3ccc(F)cc3)c2-c2ccnc(Nc3ccccc3)n2)CC1`, 2.75%; for `COc1ccc(CNC(=O)c2ccc(-c3cc(-c4nnc(C)o4)ccc3C)cc2)cc1`, 1.41%.
For `COc1cc(Nc2nccc(Nc3ccc4c(C)n[nH]c4c3)n2)cc(OC)c1OC`, the inhibition amounted to 2.14%.
Still for that read-out and setting: the figure for `CN1CCC(n2cnc(-c3ccc(F)cc3)c2-c2ccnc(N)n2)CC1` is 2.54%.
On the same count and under the same terms, for `COc1ccc2c(-c3ccnc(Nc4cccc(OC(F)(F)F)c4)n3)cnn2n1` the value was 3.12%.

The record behind these values is ChEMBL document CHEMBL1961873, “Compounds: GSK PKIS; Assays: Nanosyn kinase panel” (2012).
